Screens (PubChem)
CYP2C9 activ: increases human cytochrome P450 2C9 activity; activation factor at 5 µM; recombinant CYP2C9, luciferin-H conversion, luminescence; hits give high values; factor 1 = untreated enzyme, 0 = blocked; 96,000 compounds, 1.4% hits; P11712;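 active = activation factor of 2 or more for CYP2C9 at a 5 µM dose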;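 note: 0 = sulfaphenazole-blocked wells and 1 = vehicle-only wells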
Target sequence (P11712 whole entry, looked up): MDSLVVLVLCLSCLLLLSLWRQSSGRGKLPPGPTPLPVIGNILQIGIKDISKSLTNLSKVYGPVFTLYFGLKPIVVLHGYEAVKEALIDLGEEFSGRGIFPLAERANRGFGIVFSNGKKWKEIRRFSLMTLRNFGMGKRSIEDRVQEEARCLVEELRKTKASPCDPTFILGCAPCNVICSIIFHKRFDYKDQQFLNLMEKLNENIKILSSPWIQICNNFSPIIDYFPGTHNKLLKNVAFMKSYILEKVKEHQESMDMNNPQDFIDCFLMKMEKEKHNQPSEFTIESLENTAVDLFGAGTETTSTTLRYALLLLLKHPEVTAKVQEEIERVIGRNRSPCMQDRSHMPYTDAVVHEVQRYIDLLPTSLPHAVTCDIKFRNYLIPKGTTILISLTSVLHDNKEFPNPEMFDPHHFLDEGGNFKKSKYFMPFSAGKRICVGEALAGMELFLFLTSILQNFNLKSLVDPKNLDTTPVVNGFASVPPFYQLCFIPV
CYP2C9 inh: blocks human cytochrome P450 2C9; inhibition, % at 5 µM; AID 777; 96,000 compounds, 20% hits; CYP2C9 Supersomes, luciferin-H conversion, luminescence;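 active = blocking of liver enzyme CYP2C9 beyond about 50% at 5 µM, limit read from the data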
PLAP activator: human PLAP activation. P05187. purified PLAP enzyme, luminescent substrate read-out; hits give high values. activation fold at 20 µM. 96,000 compounds, 1.2% hits. AID 696; in the data active = activation fold above about 2
CYP2C19 inh: human CYP2C19 inhibition. P33261. CYP2C19 Supersomes, luciferin-H EGE luminescence, 30 min. inhibition, % at 5 µM. 96,000 compounds, 21% hits. AID 778;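 active = CYP2C19 inhibition above a set limit at 5 µM in the primary screen, cut at about 50% in these data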;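 note: plate controls were negative control wells for no effect and 2.5 mM tranylcypromine positive control for full effect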
CYP2C19 act: activators of human cytochrome P450 2C19. P33261. recombinant CYP2C19, luciferin-H EGE luminescence; hits give high values; 0 = fully inhibited enzyme, 1 = untreated enzyme. activation factor at 5 µM. 96,000 tested, under 10 active. AID 1025;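 active = activation factor of at least 2 at 5 µM in the primary screen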;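 note: 0 = wells with 2.5 mM tranylcypromine and 1 = vehicle-only wells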
Active calls of the source: *. Hits are enriched below; roughly 31% of the tested compounds scored in any of these assays.

What do the screens show for `CCCNC(=O)CS(=O)Cc1nc(-c2cccc(OC)c2)oc1C` (configuration not stated)?
CYP2C9 activ: 0.9; CYP2C9 inh: 6; PLAP activator: 1.1; CYP2C19 inh: 7; CYP2C19 act: 0.9

What do the screens show for `O=C(COc1ccccc1Cl)Nc1cnn(Cc2ccccc2)c1`?
CYP2C9 activ: 0.7; CYP2C9 inh: 27; PLAP activator: 0.8; CYP2C19 inh: 21; CYP2C19 act: 0.8

Results for CCOC(=O)C1=C(O)C(Nc2nc3ccccc3s2)(C(F)(F)F)N=C1C (configuration not stated) ?
CYP2C9 activ: 0.6; CYP2C9 inh: 42; PLAP activator: 0.9; CYP2C19 inh: 98*; CYP2C19 act: 0

How did Cn1c(SCc2nc3ccccc3[nH]2)nnc1-c1cccnc1 do in these assays?
CYP2C9 activ: 1; CYP2C9 inh: -4; PLAP activator: 1; CYP2C19 inh: 13; CYP2C19 act: 0.9

Results for c1ccc(CNn2nnnc2-c2ccccc2)cc1 ?
CYP2C9 activ: 0.9; CYP2C9 inh: 13; PLAP activator: 0.9; CYP2C19 inh: 68*; CYP2C19 act: 0.3

What do the screens show for `CCOC(=O)CCC(NC(=O)c1ccc(NCN2C(=O)c3ccccc3C2=O)cc1)C(=O)OCC` (configuration not stated)?
CYP2C9 activ: 0.4; CYP2C9 inh: 55*; PLAP activator: 1.2; CYP2C19 inh: 18; CYP2C19 act: 0.8

What do the screens show for `Nc1nnc(CCOc2ccccc2Cl)s1`?
CYP2C9 activ: 1; CYP2C9 inh: 2; PLAP activator: 0.9; CYP2C19 inh: 18; CYP2C19 act: 0.8

What do the screens show for `CN1C(=O)c2ccccc2N(C)C1c1ccc2c(c1)OCO2` (configuration not stated)?
CYP2C9 activ: 0.3; CYP2C9 inh: 69*; PLAP activator: 1.1; CYP2C19 inh: 81*; CYP2C19 act: 0.2

What do the screens show for `Cc1ccccc1OCC(=O)NNC(=O)c1ccc(-c2ccccc2)cc1`?
CYP2C9 activ: 1.2; CYP2C9 inh: -24; PLAP activator: 1.1; CYP2C19 inh: 16; CYP2C19 act: 0.8

What do the screens show for `CCOC(=O)c1[nH]c2cc(OC)c(OC)cc2c1N`?
CYP2C9 activ: 0.8; CYP2C9 inh: 18; PLAP activator: 0.9; CYP2C19 inh: 72*; CYP2C19 act: 0.3

How did CC(C)NC(=O)NC(=O)CSc1nnc(COc2ccccc2F)n1C(C)C1CC2CCC1C2 (configuration not stated) do in these assays?
CYP2C9 activ: 0.6; CYP2C9 inh: 42; PLAP activator: 1.3; CYP2C19 inh: 20; CYP2C19 act: 0.8

How did O=C(O)c1cn[nH]c1-n1cnnn1 do in these assays?
CYP2C9 activ: 1.3; CYP2C9 inh: -33; PLAP activator: 1; CYP2C19 inh: -18; CYP2C19 act: 1.2

How did CC(=O)c1ccc(NC2=C(N3CCOCC3)C(=O)c3ccccc3C2=O)cc1 do in these assays?
CYP2C9 activ: 0.5; CYP2C9 inh: 48; PLAP activator: 0.9; CYP2C19 inh: 61*; CYP2C19 act: 0.4

What do the screens show for `CC(C(=O)NC1CCCC1)N(C(=O)c1snc(C(N)=O)c1N)c1ccc2c(c1)OCCO2` (configuration not stated)?
CYP2C9 activ: 0.5; CYP2C9 inh: 50*; PLAP activator: 1; CYP2C19 inh: 15; CYP2C19 act: 0.9

How did CCCCCCn1c(N(CC)CC)nc2c1c(=O)[nH]c(=O)n2C do in these assays?
CYP2C9 activ: 0.9; CYP2C9 inh: 9; PLAP activator: 1; CYP2C19 inh: 19; CYP2C19 act: 0.8

How did Cc1cccc(OCCOc2ccc(/C=N/NC(=O)Cc3nnc(N)s3)cc2)c1 do in these assays?
CYP2C9 activ: 1; CYP2C9 inh: 0; PLAP activator: 1; CYP2C19 inh: -4; CYP2C19 act: 1

What do the screens show for `COc1ccccc1CNc1ccc(C(=O)O)cc1`?
CYP2C9 activ: 1.1; CYP2C9 inh: -6; PLAP activator: 1; CYP2C19 inh: -4; CYP2C19 act: 1

Results for COc1ccc(CCNC(=O)C(C)Sc2ccccc2)cc1OC (configuration not stated) ?
CYP2C9 activ: 0.4; CYP2C9 inh: 64*; PLAP activator: 0.9; CYP2C19 inh: 56*; CYP2C19 act: 0.4

Results for C(=N\n1cnnc1)/c1ccc(N2CCOCC2)s1 ?
CYP2C9 activ: 0.8; CYP2C9 inh: 19; PLAP activator: 0.9; CYP2C19 inh: 60*; CYP2C19 act: 0.4

How did O=c1c2c3nc4ccccc4nc3n(CC3CCCO3)c2ncn1CCc1ccccc1 (configuration not stated) do in these assays?
CYP2C9 activ: 0.9; CYP2C9 inh: 15; PLAP activator: 0.7; CYP2C19 inh: 19; CYP2C19 act: 0.8

Results for Cc1cc(=O)oc2cc(OCC(O)CN3CCN(c4ccccc4)CC3)ccc12 (configuration not stated) ?
CYP2C9 activ: 0.9; CYP2C9 inh: 5; PLAP activator: 1.3; CYP2C19 inh: 13; CYP2C19 act: 0.9

What do the screens show for `CO/N=C(\CS(=O)(=O)Cc1ccc(OC)cc1)c1ccc(Cl)cc1`?
CYP2C9 activ: 0.9; CYP2C9 inh: 7; PLAP activator: 0.9; CYP2C19 inh: 37; CYP2C19 act: 0.6

How did Cc1cc2nn(-c3cccc4ccccc34)nc2cc1N do in these assays?
CYP2C9 activ: 0.4; CYP2C9 inh: 58*; PLAP activator: 1; CYP2C19 inh: 31; CYP2C19 act: 0.7

How did COc1ccc(C(=O)CN(C(=O)c2ccc(Cl)cc2)N2C(=O)C3CCCCC3C2=O)cc1 (configuration not stated) do in these assays?
CYP2C9 activ: 0.7; CYP2C9 inh: 34; PLAP activator: 1; CYP2C19 inh: 29; CYP2C19 act: 0.7

How did CCCCCCn1c(C(C)NC(=O)c2ccco2)nc2ccccc21 (configuration not stated) do in these assays?
CYP2C9 activ: 0.4; CYP2C9 inh: 56*; PLAP activator: 1.7; CYP2C19 inh: 42; CYP2C19 act: 0.6

How did OC(c1ccc(Cl)cc1)c1nnc(-c2ccccc2)o1 (configuration not stated) do in these assays?
CYP2C9 activ: 0.1; CYP2C9 inh: 88*; PLAP activator: 1.1; CYP2C19 inh: 100*; CYP2C19 act: 0

Results for C=CCN(c1ccc(C(=O)N2CCCC2)cc1)S(C)(=O)=O ?
CYP2C9 activ: 1; CYP2C9 inh: 4; PLAP activator: 1.4; CYP2C19 inh: 7; CYP2C19 act: 0.9

Results for CCOc1ccc2nc(NC(=S)N(C)C)sc2c1 ?
CYP2C9 activ: 0.7; CYP2C9 inh: 35; PLAP activator: 1.3; CYP2C19 inh: 28; CYP2C19 act: 0.7

How did C=CCn1c(SCc2nc3ccccc3c(=O)[nH]2)nnc1-c1cc2cc(Cl)ccc2o1 do in these assays?
CYP2C9 activ: 0.3; CYP2C9 inh: 68*; PLAP activator: 1.6; CYP2C19 inh: 45; CYP2C19 act: 0.6

How did CCCc1ccc2c(N)c(C#N)sc2n1 do in these assays?
CYP2C9 activ: 0.7; CYP2C9 inh: 27; PLAP activator: 0.8; CYP2C19 inh: 90*; CYP2C19 act: 0.1

Results for Cc1cccc2cc(COC(=O)C(C)(C)C)c(=O)[nH]c12 ?
CYP2C9 activ: 1.3; CYP2C9 inh: -33; PLAP activator: 0.8; CYP2C19 inh: 20; CYP2C19 act: 0.8
